Measurements reported in PubChem BioAssay (NCATS).
Records with an inconclusive call do not appear. Values without a mark were called inactive. Activity calls are given as the source filed them. Calls follow the shape of the dose curve; as a rule, active = well fitted inhibition curve with a large enough effect; inconclusive = small, poorly fitted or top-dose-only effect; inactive = flat fitted curve, though single readings scatter.

Assay: Primary qHTS for inhibitors of nuclear receptor binding SET domain protein 2 (NSD2) in an isogenic RCH-ACV NSD2 p.E1099K mutant (9B) (AID 1645876); also: nearly all actives have a fitted effect of over 70% in size
Conditions: RCH-ACV (leukaemia line) NSD2 E1099K (9B) viability, CellTiter-Glo, 72 h; series mostly up to 44.9 µM; activity change, negative = viability loss: at the top concentration
% is scaled to controls: 0 for no effect and ±100 for the full control effect.

Compound	activity change, negative = viability loss	outcome
CC1(C)OC(=O)C=C[C@@]2(C)C1CC(=O)[C@]1(C)C2CC[C@@]2(C)[C@H](c3ccoc3)OC(=O)[C@H]3O[C@]321 (stereo not given in full)	-10.7% [at 17.3 µM]	–
C=C1CC[C@@H]2[C@](C)(CO)[C@H](O[C@@H]3O[C@H](CO)[C@@H](O)[C@H](O)[C@H]3O)CC[C@@]2(C)[C@@H]1C/C=C1/C(=O)OC[C@H]1O	-22% [at 17.3 µM]	–
C=C1CCC2C(C)(C)CCC[C@]2(C)[C@H]1CC/C(C)=C/C(=O)O (stereo not given in full)	-17.3%	–
C[C@@H]1C[C@@H](O)[C@@]2(CO)C(CO)=CCC[C@@H]2[C@@]12C[C@@H](c1ccoc1)OC2=O	-5.25%	–
COC(=O)C1=CO[C@@H](O[C@@H]2O[C@H](CO)[C@@H](O)[C@H](O)[C@H]2O)/C(=C\CO)[C@@H]1CC(=O)OCCc1ccc(O)cc1	4.44% [at 17.3 µM]	–
CC1CC(=O)[C@]2(O)C(C(=O)OCCc3ccc(O)c(O)c3)=CO[C@@H](O[C@@H]3O[C@H](CO)[C@@H](O)[C@H](O)[C@H]3O)[C@H]12 (stereo not given in full)	-4.12% [at 17.3 µM]	–
O=C(/C=C/c1ccccc1)O[C@@H]1[C@@H](CO)O[C@@](CO)(O[C@H]2O[C@H](CO)[C@@H](O)[C@H](O)[C@H]2O)[C@H]1O	–	inactive [at 17.3 µM]
C=C(C(=O)O)[C@@H]1CC[C@@]2(C)CC[C@@H](O)C(=C)C2C1 (stereo not given in full)	-15.6%	–
C/C=C(/C)C(=O)O[C@@H]1C[C@@H](OC(=O)/C(C)=C\C)[C@@]2(C)C3C(=O)C=C(C)C2C3C1(C)C	-29.1% [at 17.3 µM]	–
CC(=O)c1ccc(O[C@@H]2O[C@H](CO[C@@H]3OC[C@@H](O)[C@H](O)[C@H]3O)[C@@H](O)[C@H](O)[C@H]2O)cc1	–	inactive [at 17.3 µM]
